Compound activity (PubChem BioAssay)
Sm TGR block = qHTS Assay for the Inhibitors of Schistosoma Mansoni Peroxiredoxins. purified TGR, DTNB reduction, TNB absorbance 405 nm. Potency, µM (series often up to 114 µM), usual class: inhibitors. 360,000 tested, 3% active; also: nearly all actives have a fitted effect of over 60% in size
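First, TGR (20 nM dispensed) and NADPH were mixed with compound. Second, a 15 min room-temperature incubation followed. Third, further NADPH and then DTNB were added to start the reaction. Finally, TNB absorbance was monitored kinetically.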
Pf growth 96h = Primary qHTS for delayed death inhibitors of the malarial parasite plastid, 96 hour incubation. Potency, µM (highest dose often 28.7 µM), usual class: inhibitors. P. falciparum luciferase reporter growth, 96 h. 320,000 tested, 6.9% active
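Erythrocytes infected with luciferase-expressing P. falciparum were dispensed at 2% hematocrit and 0.05% parasitemia (final), then incubated with compounds 96 hours at 37 C in 5% CO2. Luminescence after detection reagent addition reported growth.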
CHX counter = Cycloheximide Counterscreen for Small Molecule Inhibitors of Shiga Toxin; cell reporter, cycloheximide protein synthesis inhibition counterscreen; 300,000 tested, 12% active; max response, %; AID 2314, 2010; in the data active = max response mostly above about 13%, no sharp cut-off; inactive = mostly below about 14%; also: read at 38.3 µM for the half of the compounds with a filed dose
Shiga inhibitor = A qHTS for Small Molecule Inhibitors of Shiga Toxin; Vero cells, Shiga toxin protein synthesis inhibition reporter; inhibition, % at 38.7 µM; 290,000 tested, 9.2% active; in the data active = inhibition mostly above about 28%, no sharp cut-off; inactive = mostly below about 43%
NS1 function inh = qHTS Assay for Inhibitors of Influenza NS1 Protein Function | Potency, µM (series often up to 46.1 µM) | 270,000 tested, 0.4% active | AID 2326, 2010; calls by dose curve; also: actives are rising curves; nearly all actives have a fitted effect of over 50% in size
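Growth recovery, yeast-based: influenza A NS1 expressed in S. cerevisiae causes slow growth, and suppressors are detected by OD600. The parent strain without NS1 is used as positive control.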
Pf growth 48h = Primary qHTS for delayed death inhibitors of the malarial parasite plastid, 48 hour incubation; 310,000 tested, 5.9% active; Potency, µM (series often up to 28.7 µM), most hits filed as inhibitors; P. falciparum luciferase growth in erythrocytes, 48 h; AID 504832, 2011
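Compounds are pin-transferred into medium, infected erythrocytes (2% hematocrit, 0.1% parasitemia final) are added, and plates sit one parasite generation at 37 C in 5% CO2. Detection reagent is then added and luminescence measured.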
A number is an active result; – = inactive; ? = inconclusive; · = no result given; + = active, no number; [ ] = remark or other dose. Hits are enriched below; roughly 21% of the tested compounds scored in any of these assays. Unless noted, calls follow the shape of the dose curve; as a rule, active = well fitted curve in the direction sought with a large enough effect; inconclusive = small, poorly fitted or top-dose-only effect, or another doubt; inactive = no such curve, though single readings can be large; an effect the other way counts as inactive or inconclusive.

SMILES | Sm TGR block | Pf growth 96h | CHX counter | Shiga inhibitor | NS1 function inh | Pf growth 48h
COCCN1CCn2c(nc3cc([N+](=O)[O-])ccc32)C1 | 39.8µM | – | – | – | – | –
COc1ccc(CCC(=O)Nc2cc(Cl)ccc2OC)cc1 | – | ? | – | – | – | ·
COc1ccc(-c2nc(S(=O)(=O)c3ccc(C)cc3)c(N3CCCC3)o2)cc1 | 2µM | ? | – | – | – | –
Cc1ccc(N2CC(NC(=O)c3cccs3)CC2=O)cc1 (centres undefined) | – | · | · | · | · | ·
Cc1ccc(C(=O)NC(=S)N2CCN(C)CC2)cc1Br | – | ? | – | – | – | –
COc1ccc(CN2CCN(S(=O)(=O)c3ccc(NC(C)=O)cc3)CC2)c(OC)c1OC | – | 13.1µM | – | – | – | ?
CCC1(C(=O)OC)NC(c2ccco2)C2C(=O)N(c3ccccc3)C(=O)C21 (centres undefined) | – | – | – | – | – | –
O=[N+]([O-])c1ccc2c3n([n+]([O-])c2c1)CCN=C3c1ccc(Cl)cc1 | ? | ? | · | · | · | 12µM
OC(COCc1ccco1)CN1CCN(C(c2ccccc2)c2ccccc2)CC1 (centres undefined) | – | 6.57µM | – | – | – | 10.4µM
COc1ccc(NC(=O)CCSc2ccc(F)cc2)cc1 | – | – | 34 | 57 | · | –
O=C(Nc1ccccc1)C1=C(c2ccccc2)S(=O)(=O)CCS1(=O)=O | 0.25µM | ? | 23 | 45 | – | 12µM
O=C(c1ccc([N+](=O)[O-])o1)N1CCOCC1 | – | 3.29µM | – | – | · | ?
CCc1ccccc1NC(=O)C1CCN(C2=NS(=O)(=O)C(c3ccc(C)c(C)c3)=C2C)CC1 | – | · | · | · | · | ·
CCOC(=O)c1ccccc1O | · | – | · | · | · | –
CSc1c(CC(=O)Nc2ccccc2)n(Cc2ccccc2)c2ccccc12 | – | ? | – | – | – | 12µM
COc1ccc(OC)c(NC(=O)c2cc3ccccc3o2)c1 | – | – | 27 | – | – | –
O=C(N/N=C/c1cccc([N+](=O)[O-])c1)c1ccc(Br)cc1 | – | – | – | – | – | –
O=C(C1=C[C@@H](c2ccc(C(F)(F)F)cc2)C[C@@H](OCCCCO)O1)N1CCN(Cc2ccc3c(c2)OCO3)CC1 | ? | 9.3µM | – | – | – | ?
CCOc1ccc(C(=O)N2CCN(Cc3ccccc3)CC2)cc1OCC | – | – | – | – | – | –
CCCCCCCCCCCCCCCC[n+]1ccc(/C=N/O)cc1 | – | 1.2µM | – | – | – | 2.3µM
O=S(=O)(O)n1ccnc1 (tested in a mixture with another compound) | · | · | · | · | – | ·
CCc1nc2ccc(C(=O)Nc3ccc4c(c3)OCO4)cc2nc1CC | – | ? | 27 | – | · | –
CN1CCS/C1=C/C=C1/SC(=S)N(Cc2ccccc2)C1=O | – | – | 26.3 | – | – | ?
CCCCn1c(=O)n(CC(=O)Nc2c(CC)cccc2CC)c(=O)c2c1nc(CO)n2CCC | – | ? | – | – | – | –
COCCCNC(=O)CSc1nc2cc(S(=O)(=O)N3CCCCC3)ccc2o1 | – | ? | · | · | · | –
SMILES | Sm TGR block | Pf growth 96h | CHX counter | Shiga inhibitor | NS1 function inh | Pf growth 48h
COCC(C)n1c(SCC(=O)NC(=O)Nc2ccc3c(c2)OCCO3)nc2ccccc2c1=O (centres undefined) | – | ? | 33 | 65 | – | 12µM
CCc1nnc(NC(=O)c2cc(=O)c3cc(C)c(C)cc3o2)s1 | – | · | · | · | · | ·
COc1ccccc1Oc1cc(-n2nc(C)cc2C)ncn1 | – | – | – | – | – | –
Cc1ccc(C2(c3ccccc3)NC(=O)N(CC(=O)NCc3ccco3)C2=O)cc1C (centres undefined) | – | 5.86µM | · | · | · | ?
Cc1cc(C)cc(C(=O)N2CC(C)SC2=Nc2cccc(S(=O)(=O)N(C)C)c2)c1 (centres undefined) | – | ? | – | – | – | 13.1µM
CC(C)(C)NC(=O)C1CCN(S(=O)(=O)c2cccc(C(F)(F)F)c2)CC1 | – | – | – | – | · | –
N#CC(C#N)=C1C(=O)N(CCN2CCCCC2)c2ccccc21 | – | – | – | – | – | –
Clc1ccccc1OCc1nnc(-c2ccccc2Br)o1 | – | ? | 52 | 120 | – | –
CCOC(=O)C1=C(CC)Nc2ccccc2N=C1NC(=O)Nc1ccc(Cl)c(Cl)c1 | – | 2.6µM | – | – | – | ·
Cc1cccc(N=Nc2c(C)[nH]n(C(N)=S)c2=O)c1C | – | – | – | – | – | –
CN(C)c1nc(N)nc(Nc2ccccc2C#N)n1 | – | 13.1µM | – | – | ? | –
CCOC(=O)NC(=O)COC(=O)CCCSc1nc2ccccc2s1 | – | – | – | – | · | –
CC1CN(C2CCN(S(=O)(=O)c3ccccc3)CC2)CC(C)O1 (centres undefined) | – | – | – | – | – | –
O=C(CSCc1ccco1)c1ccc(Cl)s1 | 28µM | 12µM | 25 | 108 | – | –
COc1ccc(NC(=O)c2cccc(S(=O)(=O)N3CCCCC3)c2)c(OC)c1 | – | 2.9µM | – | – | – | –
CCCCN(C)CC(O)Cn1cc(/C=C/C(=O)c2ccc(OCC)cc2)c2ccccc21 (centres undefined) | – | ? | – | – | – | 5.2µM
Cc1ccc(S(=O)(=O)NCC(=O)N(c2ccccc2)C(C(=O)NCc2ccccc2)c2ccco2)cc1 (centres undefined) | – | 13.1µM | – | – | – | –
CCOC(=O)N1CCN(c2cc(C)c(C(C)=O)cc2F)CC1 | –[11.4 µM] | – | – | – | – | ·
Cc1cc(=O)oc2cc(OCC(=O)OCC(=O)NCCc3ccccc3)ccc12 | – | – | – | – | – | ?
COC(c1ccccc1)c1nnc(CCC(=O)N2CCCCCCC2)o1 (centres undefined) | – | ? | 11 | – | – | –
O=C(NCCc1ccccc1)c1ccc2c(c1)N(Cc1ccccc1Cl)C(=O)c1ccccc1S2 | – | · | · | · | · | ·
COc1cc2c(cc1OC)C1O[C@](CCCCN3C(=O)c4ccccc4C3=O)(C2)Oc2c1c(=O)oc1ccc(F)cc21 | 2.51µM | –[5.75 µM] | – | – | – | ?
CCOC(=O)Cc1csc(NC(=S)NC(=O)c2ccccc2)n1 | – | – | – | – | – | ?
CC(=O)c1cccc(NC(=O)c2cc(-c3ccc(C)cc3)on2)c1 | – | – | 30 | + | – | –
O=S(=O)(Cc1ccc(Cl)cc1)Nc1ccc(Cl)cn1 | – | – | – | 25 | – | –
SMILES | Sm TGR block | Pf growth 96h | CHX counter | Shiga inhibitor | NS1 function inh | Pf growth 48h
Cc1nc2c(C(=O)NCc3ccco3)cnn2c(C)c1Cc1ccc(F)cc1Cl | – | – | – | – | – | ?
CCc1ccc(/C=C2\SC(=S)N(CCCC(=O)Nc3ccccc3C(=O)O)C2=O)cc1 | – | 16.5µM | – | – | – | –
Cc1ccc(S(=O)(=O)N2CCOCC2)cc1C(=O)OCC(=O)N(Cc1ccccc1)C(C)C | – | ? | · | · | · | 15µM
CCc1cccc(NC(=S)N2CCC(c3ccccc3)C2)c1 (centres undefined) | – | – | 65.0 | 74.2 | · | –
CCC(=O)N1CCc2cc(Br)cc(S(=O)(=O)CCC(=O)NCc3ccccc3)c21 | – | · | · | · | · | ·
COc1ccc(C2OC34CCCCC3C(C#N)(C#N)C2(C#N)C(=N)O4)cc1 (centres undefined) | 40µM | – | – | – | – | ?
CCCC(=O)Nc1cccc(-c2nc3ncccc3o2)c1 | – | · | · | · | · | ·
Nc1ccc(-c2nnnn2-c2ccc(N)cc2)cc1 | – | – | – | · | – | –
COc1cc(OC)cc(C(=O)N[C@H](C(=O)Nc2cccc(S(=O)(=O)N3CCCC3)c2)C(C)C)c1 | – | ? | – | – | – | ?
Cc1ccc(CN(CC(=O)NCCc2ccccc2)C(=O)c2csnn2)cc1 | – | ? | – | – | – | –
CCNS(=O)(=O)c1ccc(CCC(=O)NCc2ccncc2)cc1 | – | – | – | – | – | –
